From PubChem BioAssay AID1159580 (chemical genetic matrix, 2015)
Where “and” joins values, the source holds several entries; their conditions need not be identical. Equal values may be shown once. The whole screen tested about 5,500 compounds, of which about 2,000 (36%) were called active. Inconclusive results (about 18%) are left out. Cut-off read from the data, not from the text of the source: active = normalized growth mostly below about 0.91 (no sharp cut-off); inconclusive = no clear call, values can overlap the other calls; inactive = mostly above about 0.92. The list shows a part of the results.

Assay: chemical genetic growth profiling, strain panel (AID 1159580);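 note: tested at 20 µM; growth read once vehicle control cultures reached saturation at 30 °C; 1 = growth at the plate median or of vehicle wells; lower values mean less growth of the strain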
Settings: S. cerevisiae deletion strains, growth OD

Measured: normalized growth

O=C1CCCN1CC#CCN1CCCC1
inactive: locus YAL013W, strain DEP1, hits give low values 1.02 and 1.01 | locus YAL021C, strain ccr4, hits give low values 1.01 | locus YAL026C, strain drs2, hits give low values 1.03 | locus YAL030W, strain snc1, hits give low values 1.02 | locus YAL040C, strain CLN3, hits give low values 1.01 | locus YBL061C, strain skt5, hits give low values 1.02 | locus YBR009C, strain hhf1, hits give low values 1.01 | locus YBR021W, strain FUR4, hits give low values 0.985 and 1.01 | locus YBR023C, strain chs3, hits give low values 1.02 | locus YBR171W, strain sec66, hits give low values 1.02 | locus YBR229C, strain ROT2, hits give low values 1 and 1.01 | locus YBR231C, strain swc5, hits give low values 1.03 | locus YBR279W, strain paf1, hits give low values 1.01 | locus YCL011C, strain gbp2, hits give low values 1.02 | locus YCL016C, strain dcc1, hits give low values 1.02 | locus YCL029C, strain bik1, hits give low values 1.01 and 1.02 | locus YCL061C, strain MRC1 (second series), hits give low values 1 | locus YCL069W, strain vba3, hits give low values 1.02 | locus YCR088W, strain abp1, hits give low values 1.03 | locus YDL005C, strain med2, hits give low values 1.03 | locus YDL035C, strain GPR1, hits give low values 1 and 1.03 | locus YDL040C, strain nat1, hits give low values 1.01 | locus YDL074C, strain BRE1, hits give low values 0.994 and 1.02 | locus YDL101C, strain DUN1, hits give low values 0.997 and 1.01 | locus YDL134C, strain PPH21, hits give low values 1.01 | locus YDL185W, strain tfp1, hits give low values 1.03 and 1.01 | locus YDL192W, strain arf1, hits give low values 1.01 and 1.02 | locus YDR001C, strain nth1, hits give low values 1.02 | locus YDR069C, strain doa4, hits give low values 1.03 | locus YDR101C, strain arx1, hits give low values 0.979 and 1.01 | locus YDR137W, strain rgp1, hits give low values 1.03 | locus YDR150W, strain NUM1, hits give low values 1.01 and 1 and 1.02 | locus YDR159W, strain sac3, hits give low values 0.999 | locus YDR162C, strain NBP2, hits give low values 1.02 and 1.01 | locus YDR195W, strain ref2 1.02 | locus YDR297W, strain sur2, hits give low values 1.02 | locus YDR318W, strain mcm21, hits give low values 1.01 and 1.02 | locus YDR334W, strain swr1, hits give low values 1.02 | locus YDR335W, strain msn5, hits give low values 1.02 | locus YDR363W, strain ESC2, hits give low values 1.01 | locus YDR388W, hits give low values 1.01 | locus YDR392W, strain spt3, hits give low values 1.01 | locus YDR502C, strain sam2, hits give low values 1.02 and 1.01 | locus YEL003W, strain gim4, hits give low values 1.02 | locus YEL037C, strain rad23, hits give low values 1.02 | locus YEL061C, strain CIN8 (second series), hits give low values 1.02 | locus YEL061C, strain CIN8, hits give low values 1 | locus YER002W, strain NOP16, hits give low values 0.985 | locus YER015W, strain faa2, hits give low values 1.02 | locus YER016W, strain bim1, hits give low values 1.01 | locus YER110C, hits give low values 1.02 | locus YER111C, strain swi4, hits give low values 1.03 | locus YER155C, strain BEM2 (second series), hits give low values 1.03 | locus YER155C, strain BEM2, hits give low values 0.994 and 1.01 | locus YER167W, strain BCK2, hits give low values 1 and 1.02 | locus YFR010W, strain ubp6, hits give low values 1.03 | locus YGL078C, strain dbp3, hits give low values 1.02 and 0.999 | locus YGL086W, strain mad1, hits give low values 0.999 and 1.03 | locus YGL167C, strain pmr1, hits give low values 1.01 | locus YGL173C, strain kem1, hits give low values 1.01 | locus YGL227W, strain vid30, hits give low values 1.02 | locus YGL240W, strain doc1, hits give low values 1.02 | locus YGL248W, strain PDE1, hits give low values 1.02 and 1.01 | locus YGL253W, strain hxk2, hits give low values 1.02 | locus YGR078C, strain PAC10, hits give low values 1 and 0.996 and 1.01 | locus YGR135W, strain pre9, hits give low values 1.04 and 0.991 | locus YGR229C, strain SMI1, hits give low values 1 | locus YGR252W, strain gcn5, hits give low values 1.1 and 1.03 | locus YHR013C, strain ard1, hits give low values 1.04 | locus YHR027C, strain rpn1, hits give low values 1.02 | locus YHR030C, strain SLT2, hits give low values 1.01 and 1.02 | locus YHR079C, strain IRE1 (second series), hits give low values 1.01 and 1.02 | locus YHR079C, strain IRE1, hits give low values 1.02 | locus YHR094C, strain hxt1, hits give low values 1.01 | locus YHR129C, strain ARP1, hits give low values 1 | locus YHR142W, strain chs7, hits give low values 1.05 | locus YHR200W, strain rpn10, hits give low values 1.01 and 1.02 | locus YIL066C, strain RNR3, hits give low values 1.02 and 1.03 | locus YIL073C, strain SPO22, hits give low values 1.06 and 1.1 | locus YIL125W, strain kgd1, hits give low values 1 and 1.01 | locus YIR030C, strain dcg1, hits give low values 1.01 and 1.02 | locus YJL092W, strain hpr5, hits give low values 1.01 | locus YJL095W, strain BCK1 (second series), hits give low values 1.02 | locus YJL095W, strain BCK1, hits give low values 1 and 1.03 and 0.996 | locus YJL115W, strain asf1, hits give low values 1.04 | locus YJL129C, strain trk1, hits give low values 1.04 | locus YJL134W, strain LCB3, hits give low values 1.01 | locus YJL154C, strain vps35, hits give low values 1.01 | locus YJL164C, strain tpk1, hits give low values 1.02 | locus YJL166W, strain qcr8, hits give low values 1.02 | locus YJL168C, strain set2, hits give low values 1 and 1.02 | locus YJL187C, strain SWE1 (second series), hits give low values 0.999 and 1 | locus YJL187C, strain SWE1, hits give low values 1.02 | locus YJR043C, strain POL32, hits give low values 1 and 1.02 | locus YJR066W, strain TOR1, hits give low values 0.971
